Rows were chosen to be rich in hits. Some 1.1% of all compounds tested hit in one or more screens of this group.
ID4 SMM – ID4 (human) binding; small molecule microarray, Flag-ID4 binding, fluorescence F/B; calls only; 31,000 compounds, 1.2% hits; P47928; call rule not given here;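 note: a binder raises fluorescence above local background on the spot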
Target sequence (P47928 whole entry, looked up): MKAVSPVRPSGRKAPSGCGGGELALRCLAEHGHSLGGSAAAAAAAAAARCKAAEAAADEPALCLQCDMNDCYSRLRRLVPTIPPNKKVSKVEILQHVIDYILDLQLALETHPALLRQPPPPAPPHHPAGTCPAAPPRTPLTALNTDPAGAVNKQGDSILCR
STK33 kin inh – human STK33 kinase inhibition; Q9BYT3; ADP-Glo luminescence, MBP substrate; inhibition, % at 12.5 µM; 27,000 compounds, 0.44% hits; AID 2322; in the data active = inhibition above about 20%
The depositor's hits bear a star; i = inactive; x = no result shown.

SMILES	ID4 SMM	STK33 kin inh
Cc1ccc2cc3c(ccc4ccccc43)c3c2c1CC3	i	1.6
COc1cc(C(=O)O[C@H]2[C@@H]3C=CO[C@@H](O[C@@H]4O[C@H](CO)[C@@H](O)[C@H](O)[C@H]4O)[C@@H]3[C@@]3(CO)O[C@@H]23)ccc1O	i	2.6
CC(C(=O)OC1CC2CCC(C1)N2C)c1ccc(Br)cc1 (stereo not given)	i	x
CCn1cnc2c(Nc3cccc(Cl)c3)nc(N[C@@H]3CCCC[C@@H]3N)nc21	x	62.5*
CN[C@@H]1C[C@@]2(C)O[C@@H]([C@@H]1OC)n1c3ccccc3c3c4c(c5c6ccccc6n2c5c31)C(=O)NC4	x	130.7*
COc1cc2c(c(OC)c1OC)-c1cc3c(cc1[C@H](OC(C)=O)[C@H]1COC(=O)[C@@H]1C2)OCO3	x	-3.4
